Reference: PubChem BioAssay AID492964 (The Scripps Research Institute Molecular Screening Center, 2010)
About 880 (49%) of roughly 1,800 compounds were called active. The set was probably picked from earlier hits. A selection follows. Unmarked numbers belong to inactive results. Cut-off read from the data, not from the text of the source: active = inhibition above about 55%; inactive = the rest.

Molecular target: Orexin/Hypocretin receptor type 1 (Homo sapiens) (UniProt O43613)
Assay: HCRTR1 receptor blockers, retested hits – cell-based, HTRF, confirmation (AID 492964);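 note: CHO cells expressing OX1R stimulated with orexin A at about EC80; 0% = agonist challenge alone and 100% = reference antagonist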
Conditions: OX1R-expressing cells, HTRF antagonist assay; at 6.6 µM; stronger effect = higher value

Sequence of Orexin/Hypocretin receptor type 1 (Homo sapiens) (O43613 whole entry, looked up): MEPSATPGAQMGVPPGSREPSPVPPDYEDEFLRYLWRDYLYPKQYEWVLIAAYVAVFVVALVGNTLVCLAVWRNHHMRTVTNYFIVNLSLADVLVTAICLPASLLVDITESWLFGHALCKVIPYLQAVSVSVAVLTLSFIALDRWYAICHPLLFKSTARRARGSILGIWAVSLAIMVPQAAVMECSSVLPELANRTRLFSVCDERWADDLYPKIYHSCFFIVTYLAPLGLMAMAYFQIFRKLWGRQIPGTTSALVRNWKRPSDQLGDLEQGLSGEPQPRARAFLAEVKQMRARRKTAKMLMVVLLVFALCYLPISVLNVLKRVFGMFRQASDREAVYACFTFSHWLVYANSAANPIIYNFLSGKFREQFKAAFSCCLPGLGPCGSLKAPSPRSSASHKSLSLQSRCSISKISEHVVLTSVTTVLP

SMILES | inhibition
Nc1nc(-c2sc3nc4c(cc3c2N)CCCC4)nc(N2CCOCC2)n1 | 94.8% (active)
COc1cc2ccccc2cc1C(=O)Nc1ccc(N2CCOCC2)cc1 | 56.8% (active)
Cc1cc(C(=O)NC2CCCc3c2cnn3-c2cccc(C)c2C)c(C)o1 (stereo unspecified) | 63.8% (active)
CCn1c(C)nc2c1C(=O)c1ccccc1C2=O | 69.9% (active)
Cc1cc(=O)oc(C)c1C(=O)NCCN(C)Cc1ccccc1 | 12.3%
COc1cccc(N=c2oc3c(C)ncc(CO)c3cc2C(N)=O)c1 | 51.7%
O=C(NC(Cc1c[nH]c2ccccc12)C(=O)N/N=C/c1ccc(Br)cc1)c1cccs1 (stereo unspecified) | 81.2% (active)
CN1CCN(/N=C/c2ccc(-c3ccc([N+](=O)[O-])cc3)o2)CC1 | 26.4%
O=C(N/N=C/c1c(Cl)[nH]c2ccccc12)c1sc2ccccc2c1Cl | 92.5% (active)
Cc1cccn2c(=O)c3cc(C#N)c(=NC(=O)c4cccnc4)n(CC4CCCO4)c3nc12 (stereo unspecified) | 44.2%
CCn1c(O)c(N=NC2=NC(=O)CS2)c2cc(C)ccc21 | 28.9%
COc1ccc2sc(-c3ccc(N(C)C)cc3)c(C#CCO)c2c1 | 62.2% (active)
COC(=O)CNC(=O)c1ccc2c(c1)S(=O)(=O)c1ccccc1C2=O | 63% (active)
S=c1[nH]nc(-c2cc(-c3ccccc3)n[nH]2)n1/N=C/c1c2ccccc2cc2ccccc12 | 60% (active)
COc1cc(C(=S)N2CCOCC2)cc(OC)c1OC(=O)c1ccc([N+](=O)[O-])cc1[N+](=O)[O-] | 88.1% (active)
Cn1cnnc1Sc1ccc(S(C)(=O)=O)cc1[N+](=O)[O-] | 42.5%
c1ccc(-c2nc(NCc3ccco3)c3ccccc3n2)cc1 | 64% (active)
Nc1nc(COC(=O)CCC(=O)c2ccc(Cl)cc2)nc(Nc2ccccc2)n1 | 38.7%
CSCCC(NC(=O)c1cc([N+](=O)[O-])cc([N+](=O)[O-])c1)c1nc2ccccc2[nH]1 (stereo unspecified) | 46.4%
COc1cccc(/C=C/c2ccc3ccccc3n2)c1OC(C)=O | 37.3%
CC(C)CC[n+]1ccn(C2=C([O-])c3ccccc3C(=O)/C2=N\S(=O)(=O)c2ccccc2)c1 | 51.6%
COc1ccc(N2CC(C(=O)NCCN3C(=O)S/C(=C\c4cccnc4)C3=O)CC2=O)c(OC)c1 (stereo unspecified) | 106% (active)

SMILES | inhibition
O=C(N/N=C/c1sc(N2CCCCC2)nc1-c1cccs1)c1cccnc1 | 89.2% (active)
Cc1ccc2c(c1)nnc1nnc(SCC(=O)O)n12 | 63.9% (active)
COCCNC(=O)Nc1ccc2nc(-c3ccco3)c(-c3ccco3)nc2c1 | 32.4%
CC(=O)Oc1ccc(C(C)=O)c2c1OCCO2 | 19.2%
COc1ccc(CCn2c(NCCCN3CCOCC3)nc3c2c(=O)[nH]c(=O)n3C)cc1 | 15.3%
COc1cccc(/C=N/NC(=O)c2[nH]nc3c2CCc2ccccc2-3)c1O | 55% (active)
COc1ccc2oc(=O)c(C(=O)NCc3ccccn3)cc2c1 | 35.8%
COC(=O)N/N=C/c1c[n+]([O-])c2ccccc2[n+]1[O-] | 69.1% (active)
CCOc1ccc(/C=C/C(=O)OCC(=O)c2ccccc2OC)cc1OC | 58.8% (active)
Cc1ccccc1S(=O)(=O)N1[C@@H](c2cccc(Cl)c2)C(C(=O)O)=CC[C@H]1c1ccc(Cl)cc1 | 87.4% (active)
COc1cccc(C(=O)NC(=O)Nc2nc(C)cc(C(F)(F)F)n2)c1 | 57.7% (active)
COc1cccc(/C=N/Nc2cc(C)nc(-c3ccccc3O)n2)c1O | 92.3% (active)
Cc1oc2c(c1C(=O)N1CCOCC1)C(=O)c1ccccc1C2=O | 78.8% (active)
Cc1cc(C)cc(NC(=O)C2CCCN2S(=O)(=O)c2cccc3cccnc23)c1 (stereo unspecified) | 88.2% (active)
CCOc1ccc(CCNC(=O)C(CC)n2nc(C)n3c(cc4sccc43)c2=O)cc1OCC (stereo unspecified) | 81.6% (active)
C[n+]1ccccc1C1CCCC/C1=N\Nc1ccc([N+](=O)[O-])cc1[N+](=O)[O-] (stereo unspecified) | 35.2%
CN(C(=O)CSc1nnc(-c2n[nH]c3ccccc23)o1)c1ccccc1 | 35%
COc1ccccc1N1CC(C(=O)Nc2ccc(S(=O)(=O)N3CCOCC3)cc2)CC1=O (stereo unspecified) | 16.2%
CC(NC(=O)c1cccc2ccccc12)c1ccc2c(c1)CCCC2 (stereo unspecified) | 64.9% (active)
CCC(=O)N(C)C(c1ccccc1Cl)c1nnnn1-c1c(C)cccc1C (stereo unspecified) | 64% (active)
Cc1ccc(Nc2nc(CSc3nnnn3-c3ccccc3)cc(=O)[nH]2)cc1 | 22.3%
C/C(N)=C(/C#N)C(=O)COC(=O)c1cc(-c2ccc(C)cc2)nc2ccccc12 | 27.5%

SMILES | inhibition
CCOc1ccc(NC(=O)CCS(=O)(=O)c2cccc3nsnc23)cc1 | 31.9%
Cn1c(N)c(C(=O)COC(=O)c2ccc3ccccc3c2)c(=O)n(C)c1=O | 63.3% (active)
CCOc1cc(/C=C(\C#N)c2nc(-c3cccs3)c(NC(C)=O)s2)ccc1O | 73.3% (active)
CC(C)(C)NC(=O)CN(C(=O)c1csnn1)c1ccccc1-c1ccccc1 | 55.5% (active)
O=C(c1ccncc1)c1ccc([N+](=O)[O-])cc1 | 53.2%
O=C(Nc1ccc2sc3ccccc3c(=O)c2c1)c1ccccc1Cl | 95.8% (active)
CC(=O)c1cccc(NC(=O)C2CCCN2S(=O)(=O)c2cccc3nsnc23)c1 (stereo unspecified) | 101% (active)
O=C(O)CCC(=O)Nc1nc2ccc([N+](=O)[O-])cc2s1 | 50.8%
O=C(NCc1ccco1)C1CCCN(S(=O)(=O)c2cccc3nonc23)C1 (stereo unspecified) | 16.2%
CC(=O)N/N=C/c1cc2c(cc1[N+](=O)[O-])OCO2 | 34.2%
COc1ccc2[nH]c(=O)c(CNc3ccc(C)c(C)c3)cc2c1 | 31.3%
O=C(/C=C/c1ccco1)Nc1cccc(-c2nc3ccccc3[nH]2)c1 | 59% (active)
O=C(Nc1ccccc1Cl)/C(Cl)=C(\Cl)S(=O)c1ccccc1 (stereo unspecified) | 89.9% (active)
Cc1cc(-c2ccc(C)c(S(=O)(=O)NC(C)Cc3ccco3)c2)on1 (stereo unspecified) | 30.2%
O=C(OC1CCOC1=O)c1ccc(-c2nc3ccccc3s2)s1 (stereo unspecified) | 98.5% (active)
C=CCn1c(SCC(=O)Nc2nc3ccccc3s2)nnc1-c1ccccc1O | 76.1% (active)
N#Cc1nc(-c2cccc3ccccc23)oc1N | 60.8% (active)
Cc1cccc(NC(=O)Nc2cccc(Oc3c(F)c(F)c(F)c(F)c3F)c2)c1 | 35.4%
Nc1ccc2nc3c(=O)[nH]c(=S)[nH]c3nc2c1 | 47.3%
COc1cc(OC)c(NC(=O)c2ccc(Br)o2)cc1Cl | 66.4% (active)
CC(=O)Nc1ccc(Nc2c([N+](=O)[O-])cc(S(C)(=O)=O)cc2[N+](=O)[O-])cc1 | 46.9%
NS(=O)(=O)c1ccc(CCNC(=O)c2ccc([N+](=O)[O-])cc2[N+](=O)[O-])cc1 | 84.6% (active)

SMILES | inhibition
COc1ccc(S(=O)(=O)NC(C)c2ccccc2)cc1C(=O)N1CCCCC1 (stereo unspecified) | 72.9% (active)
O=C(Nc1nnc(-c2ccccc2)o1)c1cc(-c2cccs2)nc2ccccc12 | 75.6% (active)
COc1ccc(N(C)C(=O)CCS(=O)(=O)c2cccc3nsnc23)cc1 | 38.3%
O=C(Nc1cccc2cccnc12)c1cccc(N2C(=O)CCC2=O)c1 | 86.1% (active)
O=C(CN1C(=O)c2cccc3cccc(c23)C1=O)N1CCCCC1 | 33.8%
O=C(Cc1ccccc1)N1CCN(S(=O)(=O)c2ccc([N+](=O)[O-])cc2)CC1 | 61.2% (active)
CC(C)(C)NC(=O)Cn1cnc2cc([N+](=O)[O-])ccc2c1=O | 43.3%
Cc1cccc(NS(=O)(=O)c2cccc(C(=O)NNC(=O)c3ccccc3O)c2)c1 | 30.5%
CCn1c(=N)c(C(=O)NCCCOC)cc2c(=O)n3cccc(C)c3nc21 | 47.5%
COC(=O)c1sccc1NC(=O)CSc1ccccc1NS(=O)(=O)c1cc(Cl)ccc1Cl | 67.1% (active)
Nc1[nH][nH]c(=O)c1N=Nc1ccc2c(c1)OCO2 | 34.5%
N#C/C(=C1\CCCN1)c1nc(-c2ccccc2)cs1 | 94% (active)
O=C(Nc1nnc(C2=COCCO2)o1)c1ccc([N+](=O)[O-])s1 | 49.7%
O=C(Oc1ccccc1C(=S)N1CCCCC1)c1cc([N+](=O)[O-])cc([N+](=O)[O-])c1 | 35.2%
Cc1c(/C=N\NC(=O)c2cc3ccccc3o2)c2ccccc2n1C | 83.1% (active)
CCn1c(SCC(=O)c2ccc3ccccc3c2)nnc1-c1cccs1 | 81.2% (active)
Cc1ccc([C@@H]2CC=C(C(=O)O)[C@H](c3cccc(Cl)c3)N2S(=O)(=O)c2ccc(C)cc2)cc1 | 82.8% (active)
N#CC(=C1SC=CS1)c1nc(-c2ccccc2)cs1 | 92.5% (active)
COc1ccc(CCNC(=O)/C(C#N)=C2\N=C(NC(=O)c3cccs3)c3ccccc32)cc1 | 19.5%
COCCCNC(=S)NC(=O)c1ccc([N+](=O)[O-])cc1 | 50.2%
